Values joined by “and” are separate entries in the source; they are usually repeats but may differ in a detail not shown here. Identical values can stand only once. Active and inactive are the calls of the source. The calls were made as follows: active = hit-call score of the fitted dose curve at least 0.9, where 1 is the maximum; inactive = score below 0.9.

For three compounds, outcome and AC50 results are on record in PubChem BioAssay (EPA / NIEHS).

Assay [1] addresses Transcription factor E2F1 (Homo sapiens) (UniProt Q01094). Kind of assay: ATG_E2F_CIS: Attagene CIS-FACTORIAL HepG2 Assay for human E2F Transcription Factor 1 (AID 2282935). Conditions: HepG2 Attagene cis-reporter, E2F reporter RNA transcripts; actives raise or lower the signal. Put shortly:
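Measures reporter transcript levels via RT-PCR with capillary electrophoresis detection in HepG2 cells harboring cis-regulated reporter units; 24 h post-dose; bidirectional curve fitting with DMSO as baseline.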

Assay [2] can be described thus: ATG_E_Box_CIS: Attagene CIS-FACTORIAL HepG2 Assay for human Enhancer Box (E-box) (AID 2282936). Conditions: HepG2 E-box cis-reporter transcription, actives raise or lower the signal. Put shortly:
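First, HepG2 cells receive multiple cis-regulated reporter constructs by transient transfection. Next, chemicals are applied for 24 h. Finally, reporter mRNA is quantified via RT-PCR and capillary electrophoresis, with DMSO as baseline.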

The nature of assay [3]: ATG_M_61_CIS: Attagene CIS-FACTORIAL HepG2 Assay for M61 Transcription Factor (Internal Marker) (AID 2282937). Conditions: HepG2 Attagene CIS-FACTORIAL M61 internal marker reporter; actives raise or lower the signal. Put shortly:
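Using transiently transfected HepG2 liver cells, reporter transcript levels were assessed 24 h post-dosing by RT-PCR and capillary electrophoresis. Changes in either direction were fitted relative to DMSO controls.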

Assay [4] is described as follows: ATG_EGR_CIS: Attagene CIS-FACTORIAL HepG2 Assay for human Early Growth Response 1 (EGR1) (AID 2282938). Conditions: HepG2 Attagene CIS-FACTORIAL EGR reporter mRNA; actives raise or lower the signal. Put shortly: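 Fluorescent capillary-electrophoresis signal of reporter cDNA fragments serves as read-out. HepG2 cells bear transiently transfected cis-promoter reporter units and are exposed 24 h; gain- or loss-of-signal is fitted against DMSO.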

Assay [5] can be described thus: ATG_M_19_CIS: Attagene CIS-FACTORIAL HepG2 Assay for M19 Transcription Factor (Internal Marker) (AID 2282939). Conditions: HepG2 Attagene CIS-FACTORIAL M19 internal marker reporter; actives raise or lower the signal. Put shortly: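 Readout: fluorescent reporter-transcript fragments by capillary electrophoresis after RT-PCR. Human HepG2 liver cells carried transfected MRTU constructs reporting endogenous transcription-factor activity; exposure 24 h. Gain or loss of signal fitted relative to DMSO.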

The nature of assay [6]: ATG_ERE_CIS: Attagene CIS-FACTORIAL HepG2 Assay for Estrogen Response Element (ERE) (AID 2282940). Conditions: HepG2 ERE cis-reporter, Attagene RNA transcript; actives raise or lower the signal. Put shortly: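 Readout: reporter mRNA induction by RT-PCR, FAM-labelled primer extension, HpaI digestion and capillary electrophoresis, 24 h after dosing transfected HepG2 cells. Endogenous transcription factors act on cis-element-regulated reporters. Gain or loss fitted against DMSO.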

The nature of assay [7]: ATG_Ets_CIS: Attagene CIS-FACTORIAL HepG2 Assay for human Erythroblast Transformation Specific (ETS) (AID 2282941). Conditions: HepG2 ETS cis-reporter transcription, actives raise or lower the signal. Put shortly: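 After transient cis-reporter transfection, HepG2 cells receive test chemical for 24 h. Reporter mRNA levels, measured by RT-PCR and capillary electrophoresis fluorescence, are analysed bidirectionally relative to the DMSO baseline.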

Assay [8] has as its target Hepatocyte nuclear factor 3-beta (Homo sapiens) (UniProt Q9Y261). Nature of the assay: ATG_FoxA2_CIS: Attagene CIS-FACTORIAL HepG2 Assay for human Forkhead box A2 (FOXA2) (AID 2282942). Conditions: HepG2 cis-reporter transcription factor activity, 24 h; actives raise or lower the signal. Put shortly:
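Fluorescence signal of reporter cDNA fragments, separated by capillary electrophoresis, reflects endogenous transcription factor activity in transfected HepG2 after 24 h. Both increases and decreases fitted against DMSO.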

Assay [9] can be described thus: ATG_FoxO_CIS: Attagene CIS-FACTORIAL HepG2 Assay for human Forkhead box O (FoxO) (AID 2282943). Conditions: HepG2 Attagene cis-reporter, FoxO element, mRNA; actives raise or lower the signal. Put shortly: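 HepG2 cells transiently transfected with cis-element-driven reporter units report endogenous FoxO activity. After 24 h chemical exposure, reporter mRNA quantified by RT-PCR, fluorescent labeling, HpaI digestion and capillary electrophoresis; bidirectional fit versus DMSO.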

Assay [10] is described as follows: ATG_GATA_CIS: Attagene CIS-FACTORIAL HepG2 Assay for human GATA Binding Protein (AID 2282944). Conditions: HepG2 GATA cis-element reporter, Attagene multiplex mRNA; actives raise or lower the signal. Put shortly:
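Read-out: fluorescent reporter mRNA fragments resolved by capillary electrophoresis after RT-PCR. Human liver HepG2 cells carried transiently transfected cis-regulated reporter constructs; chemicals incubated 24 h; gain or loss of signal fitted relative to DMSO.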

The nature of assay [11]: ATG_GLI_CIS: Attagene CIS-FACTORIAL HepG2 Assay for human Zinc Finger Protein GLI1 (AID 2282945). Conditions: HepG2, Attagene cis-factorial reporter mRNA, GLI element; actives raise or lower the signal. Put shortly:
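Transiently transfected HepG2 cells report endogenous transcription factor activity via cis-element-driven reporter units. After 24 h compound exposure, reporter mRNA was measured by RT-PCR with capillary electrophoresis; bidirectional fitting against DMSO baseline.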

The target in assay [12] is Bile acid receptor (Homo sapiens) (UniProt Q96RI1). Nature of the assay: ATG_IR1_CIS: Attagene CIS-FACTORIAL HepG2 Assay for human Nuclear Receptor Subfamily 1 Group H Member 4 (NR1H4), IR1 submotif (AID 2282946). Conditions: IR1 reporter transcription, actives raise or lower the signal. Put shortly:
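HepG2 cells transiently transfected with multiple cis-promoter-driven reporter units to measure endogenous transcription factor activity; 24 h exposure. Reporter mRNA read by RT-PCR, FAM labelling, HpaI digestion and capillary electrophoresis. Bidirectional fit versus DMSO.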

A short description of assay [13]: ATG_ISRE_CIS: Attagene CIS-FACTORIAL HepG2 Assay for human Interferon Regulatory Factor 1 (IRF1) binding to an Interferon-Stimulated Response Element (ISRE) (AID 2282948). Conditions: HepG2 ISRE cis-reporter (Attagene), mRNA transcription readout; actives raise or lower the signal. Put shortly: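 Quantitation relies on labelled RT-PCR fragments separated by capillary electrophoresis. Human HepG2 cells bearing cis-promoter reporter constructs were treated 24 h; DMSO served as baseline for bidirectional fitting.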

Assay [14] can be described thus: ATG_M_32_CIS: Attagene CIS-FACTORIAL HepG2 Assay for M32 Transcription Factor (Internal Marker) (AID 2282949).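 Also: background control marker of the multiplexed CIS panel rather than a real target.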 Conditions: HepG2 Attagene cis-factorial M32 reporter, mRNA; actives raise or lower the signal. Put shortly:
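Internal background marker read-out: RT-PCR/capillary electrophoresis fluorescence of reporter transcripts from transiently transfected HepG2 cells after 24 h chemical exposure. Activity fitted bidirectionally relative to DMSO negative control.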

Assay [15] in a line: ATG_M_06_CIS: Attagene CIS-FACTORIAL HepG2 Assay for M06 Transcription Factor (Internal Marker) (AID 2282950). Conditions: HepG2 Attagene CIS-FACTORIAL M06 internal marker reporter; actives raise or lower the signal. Put shortly:
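Terse: HepG2, transient MRTU transfection (FuGene 6), 24 h dosing; total RNA, oligo(dT) RT, PCR, FAM label, HpaI cut, capillary electrophoresis; bidirectional fit vs DMSO baseline; background-control endpoint.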

The target in assay [16] is Hypoxia-inducible factor 1-alpha (Homo sapiens) (UniProt Q16665). Nature of the assay: ATG_HIF1a_CIS: Attagene CIS-FACTORIAL HepG2 Assay for human Hypoxia Inducible Factor 1 (HIF1A) (AID 2282951). Conditions: HepG2 Attagene cis-factorial HIF1a reporter transcription; actives raise or lower the signal. Put shortly: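 Endogenous-TF cis reporter readout, human HepG2 cells, 24 h incubation; mRNA detected via RT-PCR and capillary electrophoresis fluorescence; DMSO-normalised bidirectional fitting.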

Assay [17] concerns the target Heat shock factor protein 1 (Homo sapiens) (UniProt Q00613). Kind of assay: ATG_HSE_CIS: Attagene CIS-FACTORIAL HepG2 Assay for human Heat Shock Transcription Factor 1 (HSE) (AID 2282953). Conditions: HepG2 HSE cis-reporter, Attagene RNA transcription; actives raise or lower the signal. Put shortly: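 Read-out: fluorescence of reporter-specific RT-PCR fragments separated by capillary electrophoresis. HepG2 carrying transfected cis-element reporter units; 24 h dosing; activity fitted in both directions relative to DMSO baseline.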

Assay [18] can be described thus: ATG_MRE_CIS: Attagene CIS-FACTORIAL HepG2 Assay for human Metal Responsive Element (MRE) (AID 2282954). Conditions: HepG2 MRE cis-reporter transcription, Attagene multiplex; actives raise or lower the signal. Put shortly: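 Fluorescent reporter fragments separated by capillary electrophoresis give mRNA induction for the MRE unit after 24 h treatment of transfected HepG2 cells. Endogenous transcription-factor activity is read; DMSO serves as negative control and baseline.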

Assay [19] in a line: ATG_GRE_CIS: Attagene CIS-FACTORIAL HepG2 Assay for human Glucocorticoid Response Elements (GRE) (AID 2282947). Conditions: HepG2 GRE cis-reporter, Attagene multiplex mRNA; actives raise or lower the signal. Put shortly: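 Endogenous transcription factor activity is read through cis-element reporter constructs transiently transfected into HepG2 cells. After 24 h treatment, labelled RT-PCR products are resolved by capillary electrophoresis; DMSO sets baseline for bidirectional curve fitting.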

Assay [20] addresses Hepatocyte nuclear factor 6 (Homo sapiens) (UniProt Q9UBC0). Nature of the assay: ATG_HNF6_CIS: Attagene CIS-FACTORIAL HepG2 Assay for human Hepatocyte Nuclear Factor 6 (HNF6) (AID 2282952). Conditions: HepG2 Attagene cis-factorial HNF6 reporter transcription; actives raise or lower the signal. Put shortly: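 Transiently transfected HepG2 cells expressing cis-regulated reporter transcription units were exposed to chemical for 24 h in a 24-well format. Reporter transcript abundance was determined by fluorescence capillary electrophoresis.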

Sequence of Hepatocyte nuclear factor 3-beta (Homo sapiens) (Q9Y261 whole entry, looked up, the tested form may be a part): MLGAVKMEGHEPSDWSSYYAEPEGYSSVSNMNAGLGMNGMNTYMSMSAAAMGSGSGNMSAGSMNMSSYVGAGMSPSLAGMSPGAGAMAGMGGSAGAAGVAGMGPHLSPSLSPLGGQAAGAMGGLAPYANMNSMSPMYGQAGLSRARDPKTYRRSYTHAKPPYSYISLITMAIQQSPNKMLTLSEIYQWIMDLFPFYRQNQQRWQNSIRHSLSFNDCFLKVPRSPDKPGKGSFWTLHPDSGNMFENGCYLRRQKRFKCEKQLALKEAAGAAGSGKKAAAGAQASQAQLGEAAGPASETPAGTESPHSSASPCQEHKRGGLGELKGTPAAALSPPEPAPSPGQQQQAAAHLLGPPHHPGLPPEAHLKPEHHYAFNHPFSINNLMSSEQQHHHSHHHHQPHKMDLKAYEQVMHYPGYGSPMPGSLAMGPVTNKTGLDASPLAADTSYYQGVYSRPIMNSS
Sequence of Heat shock factor protein 1 (Homo sapiens) (Q00613 whole entry, looked up, the tested form may be a part): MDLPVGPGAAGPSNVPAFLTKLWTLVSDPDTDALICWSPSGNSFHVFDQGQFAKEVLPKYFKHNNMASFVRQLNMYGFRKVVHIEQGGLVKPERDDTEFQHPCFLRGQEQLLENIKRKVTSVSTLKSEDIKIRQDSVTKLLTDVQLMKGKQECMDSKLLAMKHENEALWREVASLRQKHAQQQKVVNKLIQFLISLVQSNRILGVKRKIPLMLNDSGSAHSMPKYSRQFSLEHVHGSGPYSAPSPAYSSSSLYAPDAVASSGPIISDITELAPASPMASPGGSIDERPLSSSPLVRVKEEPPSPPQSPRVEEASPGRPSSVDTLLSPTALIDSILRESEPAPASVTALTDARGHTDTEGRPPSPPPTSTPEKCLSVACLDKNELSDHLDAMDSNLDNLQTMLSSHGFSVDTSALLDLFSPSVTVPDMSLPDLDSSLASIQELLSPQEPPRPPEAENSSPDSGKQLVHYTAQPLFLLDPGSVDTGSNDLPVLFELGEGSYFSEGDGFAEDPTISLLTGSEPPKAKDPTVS
Sequence of Bile acid receptor (Homo sapiens) (Q96RI1 whole entry, looked up): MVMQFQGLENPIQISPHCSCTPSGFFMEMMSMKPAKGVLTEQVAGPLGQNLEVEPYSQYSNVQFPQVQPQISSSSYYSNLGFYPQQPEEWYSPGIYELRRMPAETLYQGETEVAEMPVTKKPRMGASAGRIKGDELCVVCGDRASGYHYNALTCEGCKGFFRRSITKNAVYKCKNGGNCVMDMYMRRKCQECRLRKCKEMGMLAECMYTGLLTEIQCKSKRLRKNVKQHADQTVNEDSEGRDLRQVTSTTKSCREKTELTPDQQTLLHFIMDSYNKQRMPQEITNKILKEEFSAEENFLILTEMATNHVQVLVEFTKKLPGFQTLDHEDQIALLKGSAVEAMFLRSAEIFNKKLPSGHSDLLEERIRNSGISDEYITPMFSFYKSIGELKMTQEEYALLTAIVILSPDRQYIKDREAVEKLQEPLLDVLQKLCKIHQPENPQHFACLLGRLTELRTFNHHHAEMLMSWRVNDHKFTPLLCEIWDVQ
Sequence of Transcription factor E2F1 (Homo sapiens) (Q01094 whole entry, looked up): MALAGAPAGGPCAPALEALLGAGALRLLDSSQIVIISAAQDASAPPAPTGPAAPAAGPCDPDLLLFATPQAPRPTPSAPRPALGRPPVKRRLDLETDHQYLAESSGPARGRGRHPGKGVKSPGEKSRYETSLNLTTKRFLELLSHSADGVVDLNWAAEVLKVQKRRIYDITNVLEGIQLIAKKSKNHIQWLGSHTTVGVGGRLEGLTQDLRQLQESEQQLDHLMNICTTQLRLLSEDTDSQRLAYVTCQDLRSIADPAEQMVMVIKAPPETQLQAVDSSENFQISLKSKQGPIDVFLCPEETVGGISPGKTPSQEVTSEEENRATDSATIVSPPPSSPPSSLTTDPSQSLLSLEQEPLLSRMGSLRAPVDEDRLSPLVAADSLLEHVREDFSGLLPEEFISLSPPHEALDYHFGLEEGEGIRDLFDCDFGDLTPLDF
Sequence of Hypoxia-inducible factor 1-alpha (Homo sapiens) (Q16665 whole entry, looked up): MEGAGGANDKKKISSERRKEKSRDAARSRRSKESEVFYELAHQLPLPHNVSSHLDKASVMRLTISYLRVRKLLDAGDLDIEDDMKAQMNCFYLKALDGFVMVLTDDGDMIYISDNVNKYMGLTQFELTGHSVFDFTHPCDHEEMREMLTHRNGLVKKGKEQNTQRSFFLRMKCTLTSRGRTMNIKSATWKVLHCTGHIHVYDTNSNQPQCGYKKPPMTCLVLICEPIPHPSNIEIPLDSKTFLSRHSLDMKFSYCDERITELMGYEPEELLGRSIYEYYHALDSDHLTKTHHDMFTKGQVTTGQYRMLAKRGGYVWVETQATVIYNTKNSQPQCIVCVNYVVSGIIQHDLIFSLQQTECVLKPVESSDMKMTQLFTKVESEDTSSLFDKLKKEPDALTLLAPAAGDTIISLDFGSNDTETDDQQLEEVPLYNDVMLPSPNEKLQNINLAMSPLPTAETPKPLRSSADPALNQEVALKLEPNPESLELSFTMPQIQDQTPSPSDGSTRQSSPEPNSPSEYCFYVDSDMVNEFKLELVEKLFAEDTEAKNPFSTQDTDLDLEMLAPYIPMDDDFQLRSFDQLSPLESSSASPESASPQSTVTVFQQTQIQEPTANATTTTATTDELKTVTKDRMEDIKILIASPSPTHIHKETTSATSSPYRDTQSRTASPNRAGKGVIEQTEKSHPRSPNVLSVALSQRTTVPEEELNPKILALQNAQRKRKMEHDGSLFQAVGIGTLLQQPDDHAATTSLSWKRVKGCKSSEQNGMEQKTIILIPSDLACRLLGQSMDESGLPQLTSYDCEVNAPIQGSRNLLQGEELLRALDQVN
Sequence of Hepatocyte nuclear factor 6 (Homo sapiens) (Q9UBC0 whole entry, looked up): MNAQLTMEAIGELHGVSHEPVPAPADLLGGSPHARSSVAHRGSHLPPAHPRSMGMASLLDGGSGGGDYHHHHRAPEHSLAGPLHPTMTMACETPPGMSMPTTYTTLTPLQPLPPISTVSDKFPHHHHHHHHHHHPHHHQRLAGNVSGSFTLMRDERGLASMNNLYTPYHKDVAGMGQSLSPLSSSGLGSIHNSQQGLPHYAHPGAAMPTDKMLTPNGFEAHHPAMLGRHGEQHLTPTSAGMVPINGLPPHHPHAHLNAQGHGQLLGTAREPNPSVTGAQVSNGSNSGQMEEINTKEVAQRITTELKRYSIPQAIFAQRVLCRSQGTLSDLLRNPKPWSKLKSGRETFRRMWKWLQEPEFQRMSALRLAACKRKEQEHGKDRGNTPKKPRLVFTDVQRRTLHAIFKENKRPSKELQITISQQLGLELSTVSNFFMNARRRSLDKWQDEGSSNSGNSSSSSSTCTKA

The AC50 is the concentration giving half of the maximal activity seen. Take `C=C(C)C(=O)OCCC(F)(F)C(F)(F)C(F)(F)C(F)(F)C(F)(F)C(F)(F)F`: the result in assay [1], in assay [2], in [3], in assay [4], in assay [5] and in assay [7] was inactive. Moreover, the call in assay [8], in [9], in [10], in assay [11], in assay [12] and in assay [13] was inactive. Besides, the result in [14], in assay [15], in assay [16], in assay [17] and in [18] was inactive. The AC50 in [6] was 57.4 µM (active) and 150 µM (active).

On to `CN1CCN(c2ccccc2/C=C2\SCCN(c3ccc(Cl)c(Cl)c3)C2=O)CC1`, for which the compound was classed as inactive in assay [1], in assay [2], in [3], in assay [4], in assay [5] and in assay [6]. Also, the call in [7], in assay [8], in [9], in assay [10], in assay [11] and in assay [12] was inactive. In addition, the compound was called inactive in assay [19], in assay [13], in assay [14], in [15], in assay [16] and in [20]. The call in assay [17] and in assay [18] was inactive.

For the compound `CCc1nn(C2CCCCC2)c2cc(C3(C#N)CCC(C(=O)O)CC3)ccc12` (configuration not stated), the result in assay [1], in assay [2], in [3], in assay [4], in assay [5] and in [7] was inactive. In addition, the result in assay [8], in assay [9], in assay [10], in assay [11], in assay [12] and in [14] was inactive. Moreover, the compound was called inactive in [15], in assay [20] and in assay [17]. Besides, the AC50 was 2.31 µM (active) in assay [6], 67.2 µM (active) in [13], 100 µM (active) in [16] and 100 µM (active) in assay [18].
